Among all 5,500 compounds or so, about 2,000 (36%) were called active. About 18% were inconclusive and are not listed. No stated cut-off is given here; in the data, active means normalized growth mostly below about 0.91 (no sharp cut-off); inconclusive means no clear call, values can overlap the other calls; inactive means mostly above about 0.92. The list shows a part of the results.
Assay: chemical genetic growth profiling, strain panel (AID 1159580);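 further: tested at 20 µM; growth read once vehicle control cultures reached saturation at 30 °C; 1 = growth at the plate median or of vehicle wells; lower values mean less growth of the strain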
Settings: S. cerevisiae deletion strains, growth OD

Measured: normalized growth

C[C@]12CCC(=O)C=C1CC[C@@H]1[C@@H]2C(=O)C[C@@]2(C)[C@H]1CC[C@]2(O)C(=O)CO
inactive: locus YAL040C, strain CLN3, active compounds read low 0.957 | locus YCL061C, strain MRC1 (second series), active compounds read low 0.993 | locus YDR150W, strain NUM1, active compounds read low 1 | locus YDR363W, strain ESC2, active compounds read low 0.986 | locus YER002W, strain NOP16, active compounds read low 0.966 | locus YNL128W, strain TEP1, active compounds read low 0.978 | locus YNL153C, strain GIM3, active compounds read low 0.979 | locus YNL175C, strain NOP13, active compounds read low 0.982 | locus YNL197C, strain WHI3, active compounds read low 0.942 | locus YNL224C, strain SQS1, active compounds read low 0.983 | locus YNL322C, strain KRE1, active compounds read low 0.988 | locus YOR083W, strain WHI5 (second series), active compounds read low 0.94 | locus YPL241C, strain CIN2, active compounds read low 0.995

Source: PubChem BioAssay AID1159580 (chemical genetic matrix, 2015)
